The list shows a part of the results. How many sequences the whole screen found active is unknown.
B1: HC1067 (peptide)
chain: CAGGWVAAQLAGNASASA
B2: HC877 (peptide)
chain: CAVVVATDALAGNASASA
B3: FS-2295 (peptide)
chain: CARRKRCMRHAGNASASA
B4: FS-2005 (peptide)
chain: CAREIRSEEPAGNASASA
B5: FS-3205 (peptide)
chain: CARRKRYAIQAGNASASA
B6: FS-1777 (peptide)
chain: CARRKRKKKHAGNASASA
B7: FU8 (peptide)
chain: CARRKRYAIQAGNASASA
B8: FS-2841 (peptide)
chain: CARVQRMAEHAGNASASA
B9: FS-1997 (peptide)
chain: CARCRKSCEHAGNASASA
B10: FS-2515 (peptide)
chain: CARRKRKVLHAGNASASA
B11: HC2183 (peptide)
chain: CAEVATSTWVAGNASASA
B12: HC2542 (peptide)
chain: CASTPCSQHLAGNASASA
B13: HC978 (peptide)
chain: CAITLTHPVTAGNASASA
B14: HC2160 (peptide)
chain: CACVVTSTWVAGNASASA
B15: DV2 (peptide)
chain: CARERKAGCKAGNASASA
B16: HC17 (peptide)
chain: CAMEEYSQHLAGNASASA
B17: HC918 (peptide)
chain: CASVLCECYDAGNASASA
B18: HC1516 (peptide)
chain: CANTLTCYIKAGNASASA
B19: FS-3157 (peptide)
chain: CARKARIISQAGNASASA
B20: FS-2340 (peptide)
chain: CARKARSYIKAGNASASA
B21: FS-3166 (peptide)
chain: CARRKRHSEHAGNASASA
B22: FS-2685 (peptide)
chain: CARKARMLYQAGNASASA
B23: FS-2296 (peptide)
chain: CARRKRKKEVAGNASASA
B24: FS-1780 (peptide)
chain: CARRKRYISQAGNASASA
B25: HC1427 (peptide)
chain: CARKAVTHINAGNASASA
B26: HC1476 (peptide)
chain: CAKKTPMGFSAGNASASA
B27: HC1675 (peptide)
chain: CAHEECSQHLAGNASASA
B28: HC99 (peptide)
chain: CAVVCQSMSYAGNASASA
B29: HC1468 (peptide)
chain: CAYSPGQRVEAGNASASA
B30: HC1217 (peptide)
chain: CAPCQVPSPEAGNASASA
B31: FS-441 (peptide)
chain: CAHVQRQRREAGNASASA
B32: FS-471 (peptide)
chain: CAPCCRQRREAGNASASA
B33: HC626 (peptide)
chain: CAGHYVQMVIAGNASASA
B34: HC2191 (peptide)
chain: CAEVDTSTWVAGNASASA
B35: HC773 (peptide)
chain: CAVAHLHAPTAGNASASA
B36: FS-2938 (peptide)
chain: CARHKRRSKFAGNASASA
B37: FS-2335 (peptide)
chain: CARHKRMCQGAGNASASA
B38: FS-1954 (peptide)
chain: CARHKRKVFEAGNASASA
B39: HC1383 (peptide)
chain: CAALSNSLLRAGNASASA
B40: FS-1823 (peptide)
chain: CARHKRKQLPAGNASASA
B41: FS-2336 (peptide)
chain: CARHKRSLLRAGNASASA
B42: FS-2678 (peptide)
chain: CARHKRETLKAGNASASA
B43: FS-2159 (peptide)
chain: CARNKRKVFSAGNASASA

Molecular target: furin, P09958
Experiment: furin cleavage Z-score vs untreated control; higher = more cleavage, active = 3.5 or more, inactive = 1 or less, 8 variable residues between constant flanks
Method in brief: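 To give the cleavage Z-score, log read counts were set against furin-free reactions, lowess-adjusted and scaled by median absolute deviation. These counts came from PCR adapter-tagged, sequenced DNA released when purified furin cut 8-mer peptides fused to a cDNA oligonucleotide and held on magnetic beads by their N-terminus. Digests were 0.01 ml, 1:10 enzyme:substrate, in 50 mM HEPES pH 7.5 with CaCl2 and NaCl, for 7.5, 15 or 30 min.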

Chain of furin, P09958 (P09958 whole entry): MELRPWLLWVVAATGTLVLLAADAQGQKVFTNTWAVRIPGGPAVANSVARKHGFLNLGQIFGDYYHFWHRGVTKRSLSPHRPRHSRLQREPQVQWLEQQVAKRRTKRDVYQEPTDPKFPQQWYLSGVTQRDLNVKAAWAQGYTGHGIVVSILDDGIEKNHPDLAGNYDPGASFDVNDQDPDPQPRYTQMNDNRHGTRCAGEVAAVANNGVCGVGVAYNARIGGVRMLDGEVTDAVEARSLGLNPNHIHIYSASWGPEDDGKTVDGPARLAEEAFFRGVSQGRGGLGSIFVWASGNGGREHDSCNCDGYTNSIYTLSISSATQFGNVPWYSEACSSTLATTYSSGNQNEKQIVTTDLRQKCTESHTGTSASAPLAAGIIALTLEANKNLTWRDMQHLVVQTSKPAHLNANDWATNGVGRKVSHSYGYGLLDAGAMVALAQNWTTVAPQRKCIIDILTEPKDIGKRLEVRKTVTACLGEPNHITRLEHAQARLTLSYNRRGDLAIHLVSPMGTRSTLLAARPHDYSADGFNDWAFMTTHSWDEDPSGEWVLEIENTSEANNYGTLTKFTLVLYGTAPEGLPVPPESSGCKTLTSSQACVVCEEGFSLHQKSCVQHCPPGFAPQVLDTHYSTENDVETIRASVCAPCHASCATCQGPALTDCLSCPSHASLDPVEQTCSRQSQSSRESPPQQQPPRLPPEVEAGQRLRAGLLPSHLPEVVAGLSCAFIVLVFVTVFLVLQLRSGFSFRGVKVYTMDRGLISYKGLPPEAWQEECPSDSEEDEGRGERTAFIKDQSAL

Sequence	furin cleavage Z-score (7.5 min)	furin cleavage Z-score (15 min)	furin cleavage Z-score (30 min)
B1	-0.864 (inactive)	-1.6 (inactive)	0.105 (inactive)
B2	-0.345 (inactive)	-0.967 (inactive)	-0.904 (inactive)
B3	6.23 (active)	8.55 (active)	6.72 (active)
B4	0.429 (inactive)	-0.412 (inactive)	-0.762 (inactive)
B5	8.13 (active)	11.7 (active)	10.8 (active)
B6	-0.226 (inactive)	0.662 (inactive)	2.03
B7	8.03 (active)	11.3 (active)	11.2 (active)
B8	2.56	3.98 (active)	4.15 (active)
B9	-0.455 (inactive)	-0.923 (inactive)	0.798 (inactive)
B10	1.78	1.49	4.34 (active)
B11	-1.15 (inactive)	-1.35 (inactive)	-0.393 (inactive)
B12	-0.0132 (inactive)	0.861 (inactive)	2.13
B13	-0.565 (inactive)	-1.36 (inactive)	-0.511 (inactive)
B14	-0.122 (inactive)	1.54	-0.488 (inactive)
B15	0.35 (inactive)	1.62	2.14
B16	-0.583 (inactive)	0.186 (inactive)	0.59 (inactive)
B17	-0.934 (inactive)	-1.47 (inactive)	-0.91 (inactive)
B18	-0.56 (inactive)	-0.15 (inactive)	-0.828 (inactive)
B19	1.75	-1.95 (inactive)	-0.675 (inactive)
B20	-0.0545 (inactive)	0.583 (inactive)	3.72 (active)
B21	10.5 (active)	10.9 (active)	8.79 (active)
B22	1.39	5.49 (active)	5 (active)

Sequence	furin cleavage Z-score (7.5 min)	furin cleavage Z-score (15 min)	furin cleavage Z-score (30 min)
B23	1.16	-1.15 (inactive)	1.21
B24	6.79 (active)	7.45 (active)	9.13 (active)
B25	-0.202 (inactive)	-1.07 (inactive)	0.0109 (inactive)
B26	-0.403 (inactive)	1.01	-1.33 (inactive)
B27	-0.578 (inactive)	0.64 (inactive)	1.48
B28	0.407 (inactive)	0.993 (inactive)	0.767 (inactive)
B29	-0.672 (inactive)	1.68	-1.81 (inactive)
B30	0.307 (inactive)	-0.147 (inactive)	0.789 (inactive)
B31	12.3 (active)	12.8 (active)	9.16 (active)
B32	10.1 (active)	8.7 (active)	8.83 (active)
B33	-0.996 (inactive)	-0.792 (inactive)	0.151 (inactive)
B34	-0.604 (inactive)	-1.24 (inactive)	0.933 (inactive)
B35	-0.671 (inactive)	-1.87 (inactive)	-0.0272 (inactive)
B36	1.38	2.52	5.2 (active)
B37	1.23	0.787 (inactive)	3.08
B38	0.591 (inactive)	1.75	4.34 (active)
B39	-1.04 (inactive)	0.165 (inactive)	0.485 (inactive)
B40	1.11	-0.015 (inactive)	2.17
B41	3.75 (active)	5.3 (active)	6.44 (active)
B42	8.31 (active)	10.5 (active)	9.25 (active)
B43	0.528 (inactive)	1.39	3.14
